Experimental data as given in PubChem BioAssay (Tox21).
Values without a mark were called inactive. Records with an inconclusive call do not appear. A call without a number means that no potency is given here. Active and inactive are the calls of the source. Unless noted, the call rests on the fitted dose curve; in most records, active means well fitted curve in the direction sought with a large enough effect in the repeat runs; inconclusive means weak or mixed curves; inactive means no such curve, though single readings can be large; an effect the other way counts as inactive or inconclusive.

Tests used:
[1] = qHTS assay for small molecule agonists of the p53 signaling pathway (AID 651631; calls by dose curve; further: nearly all actives have a fitted effect of over 15% in size; further: potency means the concentration at half of the fitted maximal effect)
Method in brief: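 Stably transfected HCT-116 cells (beta-lactamase behind p53 response elements) get compounds after a 5 h settling period; 16 h later at 37 °C, FRET substrate is loaded and fluorescence read after 2 h.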

[2] = qHTS assay for small molecules that induce genotoxicity in human embryonic kidney cells expressing luciferase-tagged ATAD5 (AID 651632); further: nearly all actives have a fitted effect of over 15% in size; further: potency means the concentration at half of the fitted maximal effect
Method in brief: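 Cells were seeded at 2,000 per well, dosed with compound, and incubated 16 hr at 37C in 5% CO2. Luciferase activity was then quantified after a 30 min room-temperature incubation with Amplite.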

[3] = qHTS assay for small molecule agonists of the p53 signaling pathway - cell viability (AID 651633; calls by dose curve;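 further: p53RE-bla HCT reporter cells with a stable beta-lactamase p53 reporter; series mostly up to about 83 µM; nearly all actives have a fitted effect of over 30% in size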)
Method in brief: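 p53RE-bla cells were treated with compound for 16 hours at 37 C. Cytotoxicity was then measured as CellTiter-Glo luminescence after 30 min at room temperature.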

[4] = qHTS assay for small molecule disruptors of the mitochondrial membrane potential (AID 720635); further: potency means the concentration at half of the fitted maximal effect
Method in brief: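 HepG2 cells exposed to compound 1 hr at 37C, then Mito-MPS dye 30 min. Ratio read of aggregate (540/590 nm) versus monomer (490/535 nm) fluorescence.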

[5] = qHTS assay to test for compound auto fluorescence at 590 nm (red) in HepG2 cells (AID 720674)
Method in brief: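 Seeding: 2,000 HepG2 cells/well, MEM/10% FBS, overnight 37 C. Dosing: compound vs DMSO. Incubation: 1 hr, 37 C, 5% CO2. Read: fluorescence 540 ex/590 em, Rose Bengal sodium as red reference.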

[6] = qHTS assay to test for compound auto fluorescence at 535 nm (green) in HepG2 cells (AID 720675)
[7] = qHTS assay to test for compound auto fluorescence at 460 nm (blue) in HEK293 cells (AID 720678)
Method in brief: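 Measured: blue fluorescence (Ex 405/Em 460 nm) of compound-treated HEK293 cells, incubated overnight at 37C with 5% CO2 and scaled to triamterene equivalents.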

[8] = qHTS assay to test for compound auto fluorescence at 590 nm (red) in HEK293 cells (AID 720679)
Method in brief: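 Using HEK293 cells at 2,000 per well, the screen added 23 nL of each compound after cell attachment and incubated overnight (37C, 5% CO2). The plate reader then captured red-label fluorescence, Ex/Em 540/590nm.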

[9] = qHTS assay to test for compound auto fluorescence at 535 nm (green) in HEK293 cells (AID 720680)
[10] = qHTS assay to test for compound auto fluorescence at 460 nm (blue) in HEK293 cell free culture (AID 720681)
Method in brief: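 Compounds were added to cell-free DMEM with 10% FBS and fluorescence read directly. The blue channel used 405 nm excitation and 460 nm emission, with triamterene as the reference fluorophore.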

[11] = qHTS assay to test for compound auto fluorescence at 535 nm (green) in HEK293 cell free culture (AID 720682)
Method in brief: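 Using fluorescein as calibrant, autofluorescence was quantified at 485/535 nm in cell-free DMEM containing 10% FBS after pintool addition of compound or vehicle.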

[12] = qHTS assay to test for compound auto fluorescence at 590 nm (red) in HEK293 cell free culture (AID 720683)
Method in brief: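 Cell-free wells of DMEM with 10% FBS received compound, and intrinsic fluorescence was read at excitation/emission 540/590 nm. Values expressed as equivalence to Rose Bengal sodium.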

[13] = qHTS assay to test for compound auto fluorescence at 590 nm (red) in HepG2 cell free culture (AID 720684)
Method in brief: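 Auto fluorescence equivalency versus Rose Bengal sodium, red channel Ex/Em 540/590 nm; compounds in cell-free MEM/10% FBS; DMSO vehicle control.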

[14] = qHTS assay to test for compound auto fluorescence at 460 nm (blue) in HepG2 cell free culture (AID 720685)
Method in brief: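 Cell-free plates of MEM plus 10% FBS received 23 nL compound or DMSO vehicle; blue-channel (405/460 nm) intensity scored against triamterene as reference fluorophore.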

[15] = qHTS assay to test for compound auto fluorescence at 535 nm (green) in HepG2 cell free culture (AID 720686)
[16] = qHTS assay to test for compound auto fluorescence at 460 nm (blue) in HepG2 cells (AID 720687)
Method in brief: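 HepG2 cells in MEM with 10% FBS, attached overnight at 37 C, were exposed to compound or DMSO for 1 hr at 37 C, 5% CO2. Blue fluorescence was read at 405/460 nm, with triamterene as reference fluorophore.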

[17] = qHTS assay for small molecule disruptors of the mitochondrial membrane potential - cell viability (AID 720634; calls by dose curve; further: nearly all actives have a fitted effect of over 20% in size; further: potency means the concentration at half of the fitted maximal effect)
Method in brief: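 Cytotoxicity was measured by ATP quantitation in HepG2 wells that had first been treated with compound for 1 hr and stained with m-MPI dye; CellTiter-Glo incubation was 30 min at room temperature.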

[18] = qHTS assay for small molecules that induce genotoxicity in human embryonic kidney cells expressing luciferase-tagged ATAD5 - cell viability (AID 651634; calls by dose curve; further: nearly all actives have a fitted effect of over 25% in size)
Method in brief: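 Cells (HEK293T, luciferase-tagged ATAD5) are seeded at 2,000 per well, dosed with compound or DMSO vehicle, and incubated 15.5 hr at 37C and 5% CO2. CellTiter-Fluor is added for 30 min before fluorescence is measured.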

[19] = target: Glucocorticoid receptor (Homo sapiens) (UniProt P04150); assay: qHTS assay to identify small molecule agonists of the glucocorticoid receptor (GR) signaling pathway (AID 720691; active means well fitted activation curve with a large enough effect in the signal ratio in the repeat runs, not every such curve was filed as active; the % refers to the signal ratio)
Chain of Glucocorticoid receptor (Homo sapiens) (P04150 whole entry, looked up): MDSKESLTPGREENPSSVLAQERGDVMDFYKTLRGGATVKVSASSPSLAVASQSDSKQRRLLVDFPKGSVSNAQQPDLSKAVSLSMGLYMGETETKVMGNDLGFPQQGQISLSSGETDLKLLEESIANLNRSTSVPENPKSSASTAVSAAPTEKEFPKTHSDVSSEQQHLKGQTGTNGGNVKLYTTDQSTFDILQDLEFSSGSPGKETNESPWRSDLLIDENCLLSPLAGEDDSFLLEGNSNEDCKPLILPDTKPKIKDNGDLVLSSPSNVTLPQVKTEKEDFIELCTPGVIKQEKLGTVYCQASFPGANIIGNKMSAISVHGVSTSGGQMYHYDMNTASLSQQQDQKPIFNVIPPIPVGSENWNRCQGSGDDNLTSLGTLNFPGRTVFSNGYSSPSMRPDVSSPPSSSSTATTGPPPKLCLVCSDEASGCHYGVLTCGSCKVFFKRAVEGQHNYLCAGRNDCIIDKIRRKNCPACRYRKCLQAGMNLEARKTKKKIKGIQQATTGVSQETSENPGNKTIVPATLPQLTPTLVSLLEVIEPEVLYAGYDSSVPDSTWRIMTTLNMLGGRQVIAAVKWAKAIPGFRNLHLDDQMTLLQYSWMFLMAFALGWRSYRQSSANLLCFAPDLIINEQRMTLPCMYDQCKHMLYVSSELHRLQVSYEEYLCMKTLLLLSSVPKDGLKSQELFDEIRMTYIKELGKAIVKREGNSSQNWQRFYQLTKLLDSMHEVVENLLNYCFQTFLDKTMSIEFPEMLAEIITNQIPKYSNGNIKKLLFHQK
Method in brief: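 Steps: seed GR-bla HeLa cells, incubate 4 h at 37 C/5% CO2; pin-transfer DMSO-dissolved compounds; incubate 18 h at 37 C; add LiveBLAzer B/G FRET substrate; after 2 h at room temperature, measure fluorescence.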

[20] = target: Glucocorticoid receptor (Homo sapiens) (UniProt P04150); assay: qHTS assay to identify small molecule antagonists of the glucocorticoid receptor (GR) signaling pathway (AID 720692; active means well fitted inhibition curve with a large enough effect in the signal ratio in the repeat runs, not every such curve was filed as active; the % refers to the signal ratio)
Method in brief: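 Antagonism was scored as loss of dexamethasone-driven (5 nM final) reporter signal in HeLa cells bearing a glucocorticoid response element–beta-lactamase construct, after 18 h compound exposure at 37 C and 2 h FRET substrate loading.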

SMILES | Potency [1] | Potency [2] | Potency [3] | Potency [4] | outcome [5] | outcome [6] | Potency [7] | outcome [8] | outcome [9] | Potency [10] | outcome [11] | outcome [12] | outcome [13] | Potency [14] | outcome [15] | Potency [16] | Potency [17] | Potency [18] | Potency [19] | Potency [20]
CCCC[C@H]1CN(CC2CCOCC2)C(=O)OC12CCN(C1(C)CCN(C(=O)c3c(C)ncnc3C)CC1)CC2 | inactive | inactive | inactive | inactive | inactive | inactive | inactive | inactive | inactive | inactive | inactive | inactive | inactive | inactive | inactive | inactive |  |  |  | 
CCCCCCOC(=O)CCC | inactive | inactive | inactive | inactive | inactive | inactive | inactive | inactive | inactive | inactive | inactive | inactive | inactive | inactive |  | inactive | inactive |  |  | 
C=CC[N+]1([C@H]2C[C@H]3[C@@H]4CC[C@H]5C[C@H](OC(C)=O)[C@@H](N6CCCCC6)C[C@]5(C)[C@H]4CC[C@]3(C)[C@H]2OC(=O)CC)CCCCC1 | inactive | inactive |  |  | inactive | inactive | inactive | inactive | inactive | inactive | inactive | inactive | inactive |  | inactive | inactive | inactive | inactive |  | 
CCCCCCCCCCCCCCC1CO1 (stereo unspecified) | inactive | inactive | inactive |  | inactive | inactive | inactive | inactive | inactive | inactive | inactive | inactive | inactive | inactive | inactive | inactive |  |  | inactive | inactive
COc1ccc(OC)c(OC)c1 | inactive | inactive | inactive | inactive | inactive | inactive | inactive | inactive | inactive | inactive | inactive | inactive | inactive | inactive |  | inactive | inactive |  | inactive | inactive
CC(=O)c1ccc2c(c1)[C@H](NC(=O)c1ccc(F)cc1)[C@@H](O)C(C)(C)O2 | inactive | inactive |  |  | inactive | inactive | inactive | inactive | inactive | inactive | inactive | inactive | inactive | inactive | inactive | inactive | inactive | inactive | inactive | 
Nc1cnn([C@@H]2O[C@H](CO)[C@@H](O)[C@H]2O)c(=O)n1 | 1.94 µM (active) | inactive | inactive |  | inactive | inactive | inactive | inactive | inactive | inactive | inactive | inactive | inactive | inactive | inactive | inactive | inactive |  |  | 
O=C(/C=C/c1ccc(O)c(O)c1)O[C@@H]1C[C@](O)(C(=O)O)C[C@@H](O)[C@H]1O | inactive | inactive | inactive |  | inactive |  | inactive | inactive | inactive | inactive | inactive | inactive | inactive | inactive | inactive | inactive | inactive |  | inactive | 
CCCCCCCCCO | inactive | inactive | inactive |  | inactive |  | inactive | inactive | inactive | inactive | inactive | inactive | inactive | inactive | inactive | inactive | inactive |  | inactive | inactive
Nc1nc(CC(=O)O)cs1 | inactive | inactive | inactive | inactive | inactive | inactive | inactive | inactive | inactive | inactive | inactive | inactive | inactive | inactive | inactive | inactive | inactive |  | inactive | 
C1CCC2OC2C1 (stereo unspecified) | inactive | inactive |  | inactive | inactive | inactive | inactive | inactive | inactive | inactive | inactive | inactive | inactive |  |  | inactive | inactive | inactive |  | inactive
O=C(CC(=O)c1ccccc1)c1ccccc1 | inactive | 11.7 µM (active) |  | 11.7 µM (active) | inactive | inactive | inactive | inactive | inactive | inactive | inactive | inactive | inactive | inactive | inactive | inactive | 36.9 µM (active) | inactive |  | inactive
CC(=O)NCCCS(=O)(=O)O | inactive | inactive | inactive | inactive | inactive | inactive | inactive | inactive | inactive | inactive |  | inactive | inactive | inactive | inactive | inactive | inactive |  | inactive | inactive
CCOC(=S)SSC(=S)OCC | inactive | inactive | inactive | inactive | inactive | inactive | inactive | inactive | inactive | inactive |  | inactive | inactive | inactive |  | inactive | inactive |  | inactive | 
Cc1cccc(Oc2ccccc2)c1 | inactive | inactive |  | inactive | inactive | inactive | inactive | inactive | inactive | inactive | inactive | inactive | inactive | inactive |  | inactive | inactive | inactive |  | inactive
